Compound activity from PubChem BioAssay.
DT40 TDP1 CPT – qHTS for Inhibitors of human tyrosyl-DNA phosphodiesterase 1 (TDP1): qHTS in cells in presence of CPT; Potency, µM (doses to about 46.2 µM), for inactives: at the top dose activity change, negative = growth inhibition, hits mostly inhibitors; chicken DT40 Tdp1-/-;hTDP1 cells + 20 nM CPT, ATP luminescence, 48 h; actives 12% (n = 420,000); note: % is set by controls: 0 for no effect and ±100 for the full control effect; nearly all actives have a fitted effect of over 55% in size
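Cell growth measured by CellTiter-Glo luminescence after a minimum 48 h, 37 C compound exposure with 20 nM CPT in Tdp1-knockout DT40 cells stably expressing hTDP1, seeded 400/well; qHTS titration format.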
TDP1 cell noCPT – qHTS for Inhibitors of human tyrosyl-DNA phosphodiesterase 1 (TDP1): qHTS in cells in absence of CPT | DT40 Tdp1-/- hTDP1 cells, no CPT, ATP luminescence, 48 h | Potency, µM (highest dose often 46.2 µM), inactives show at the highest dose activity change, negative = growth inhibition, hits mostly inhibitors | actives 15% (n = 420,000) | AID 686978, 2013; note: % is set by controls: 0 for no effect and ±100 for the full control effect; nearly all actives have a fitted effect of over 55% in size
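Seeded 400 DT40-hTDP1 cells/well (vehicle DMSO, no 20 nM CPT); pinned compounds; ≥48 hr at 37 °C; CellTiter-Glo luminescence as viability measure.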
ClpP mod – qHTS Assay for Activators of ClpP; AID 651965, 2013; Potency, µM (highest dose often 57.5 µM), inactives show at the highest dose activity change, negative = active; ATP-dependent Clp protease proteolytic subunit (Bacillus subtilis (strain 168)), P80244; purified B. subtilis ClpP, FRET peptide cleavage, 20 min; actives 1.9% (n = 340,000); active = well fitted falling curve with a large enough effect; inconclusive = small, poorly fitted or top-dose-only effect; inactive = no such curve, though single readings can be large or run the other way; note: the source files actives as falling curves though it sought activators and does not explain the sign; nearly all actives have a fitted effect of over 65% in size
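ClpP 10 microg/mL final, pH 8 Tris/KCl buffer with BSA, glycerol, Tween-20; compound pinned in; FRET-FV substrate; RT 20 min; Ex320/Em430; ΔFRET vs ADEP 5.8 microM, DMSO, no enzyme.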
TDP1 inh – qHTS Assay for Inhibitors of Tyrosyl-DNA Phosphodiesterase (TDP1); Tyrosyl-DNA phosphodiesterase 1 (Homo sapiens), Q9NUW8; recombinant TDP1, AlphaScreen DNA substrate cleavage; Potency, µM (top dose mostly 130 µM), without a hit: at the top dose activity change, negative = inhibition, usual class: inhibitors; actives 0.28% (n = 350,000); note: % is set by controls: 0 for no effect and ±100 for the full control effect; nearly all actives have a fitted effect of over 40% in size
Target sequence (Q9NUW8 whole entry, looked up): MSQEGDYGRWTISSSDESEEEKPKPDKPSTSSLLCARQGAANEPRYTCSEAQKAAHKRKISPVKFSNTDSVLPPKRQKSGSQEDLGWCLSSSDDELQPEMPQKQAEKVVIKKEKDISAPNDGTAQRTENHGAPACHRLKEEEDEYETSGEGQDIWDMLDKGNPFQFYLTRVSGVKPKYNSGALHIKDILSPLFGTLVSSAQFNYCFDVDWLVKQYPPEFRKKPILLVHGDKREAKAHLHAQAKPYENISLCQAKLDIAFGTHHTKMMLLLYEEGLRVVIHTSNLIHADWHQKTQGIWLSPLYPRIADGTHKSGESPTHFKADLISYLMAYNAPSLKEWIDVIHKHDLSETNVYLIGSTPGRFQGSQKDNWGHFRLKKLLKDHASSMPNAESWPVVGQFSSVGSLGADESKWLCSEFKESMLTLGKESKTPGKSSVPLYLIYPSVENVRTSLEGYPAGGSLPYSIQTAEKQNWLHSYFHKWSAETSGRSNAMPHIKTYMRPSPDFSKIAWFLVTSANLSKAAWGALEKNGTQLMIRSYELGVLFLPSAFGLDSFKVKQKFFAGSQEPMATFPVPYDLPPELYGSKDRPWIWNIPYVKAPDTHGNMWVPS
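Recombinant human Tdp1 (E. coli-expressed, 1 nM final) preincubated with compounds 15 min at room temperature, then 5'-biotin/3'-phosphotyrosine-FITC DNA substrate (15 nM final) added for 5 min. AlphaScreen beads (10 ug/ml final) added 10 min; cleavage lowers signal.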
An asterisk follows results filed as active; ? = inconclusive; . = not tested or not shown; [ ] = another dose, or the depositor's remark. Hits are enriched below; roughly 17% of the tested compounds scored in any of these assays. Unless noted, calls come from the whole dose curve; as a rule, active = well fitted curve in the direction sought with a large enough effect; inconclusive = small, poorly fitted or top-dose-only effect, or another doubt; inactive = no such curve, though single readings can be large; an effect the other way counts as inactive or inconclusive. Potency is the fitted concentration of half-maximal effect.

SMILES	DT40 TDP1 CPT	TDP1 cell noCPT	ClpP mod	TDP1 inh
NNC(=O)c1sccc1OCc1cccc(C(F)(F)F)c1	21µM*	?	.	3%
O=C(CN1C(=O)c2ccccc2Sc2ccc(C(=O)N3CCOCC3)cc21)Nc1ccc(Cl)cc1F	-11%	-1%	0%	-5%
CCCCNc1ncnc2oc(-c3ccco3)c(-c3ccco3)c12	6.3µM*	6.3µM*	4%	9%
CCC1c2ccccc2C(=O)C1C(N)=O (centres undefined)	-23%	-5%	-14%	.
CC1CCN(CC(O)CN2c3ccccc3Sc3ccccc32)CC1 (centres undefined)	?	18µM*	-1%	.
CCc1nc2ccc(C(=O)NCCOc3ccc(OC)cc3)cn2c1N(CC)Cc1ccc(OC)c(OC)c1	21µM*	21µM*	-2%	.
Oc1ccc2c(c1)OCO2	.	.	.	4%
CC(=O)c1c(C)[nH]c(-c2ccccc2)nc1=S	-2%	?	.	2%
CC1Cc2ccccc2N1C(=O)c1nn(C)cc1Br (centres undefined)	-8%	-18%	-2%	5%
Cc1ccc(CSC2=Nc3ccccc3C3=NC(CCC(=O)N4CCN(c5ccccc5)CC4)C(=O)N23)cc1 (centres undefined)	21µM*	21µM*	-17%	0%[12.3 µM]
Cc1ccccc1NC(=O)CCc1nnc2ccc(N3CCC4(CC3)OCCO4)nn12	-12%	8%	0%	1%
OCCNCc1ccc(OCc2ccc(Cl)cc2Cl)cc1	18µM*	18µM*	.	-5%
CC(NC(c1ccccc1)c1ccccc1)C(=O)N1CCCc2ccccc21 (centres undefined)	12µM*	10µM*	-2%	-8%
Cc1[nH]c2ccccc2c1C(=O)C(=O)NC1CC(=O)N(c2cccc(F)c2)C1 (centres undefined)	-1%	?	1%	3%
COC(=O)c1cc(NC(=O)Nc2ccc3snnc3c2)cc(C(=O)OC)c1	-12%	-5%	-4%	-3%
Cc1ccccc1OCC(=O)NC(=S)Nc1ccc2c3c(cccc13)CC2	18µM*	18µM*	-14%	0%
CCC(O)c1nc2ccccc2n1Cc1cccc(Cl)c1 (centres undefined)	?	18µM*	0%	9%
COc1ccc(-c2sc3ccccc3c2-c2ccc(OCCN(C)C)cc2)cc1	?	23µM*	3%	13%
CCN(CC)CCNc1ncnc2c1[nH]c1ccc(OC)cc12	.	.	.	4%
CCOc1ccc(CCN2C(=O)C(=O)N([C@@H](CC(C)C)CN3CCC[C@@H]3CN3C(=O)C(=O)NC[C@@H]3Cc3ccccc3)C[C@@H]2Cc2ccc(O)cc2)cc1	?	?	2%	.
CCOc1ccc(NC(=O)c2nc(S(=O)(=O)Cc3ccc(F)cc3)ncc2Cl)cc1	0.5µM*	0.4µM*	1%	.
CC(=O)c1c(C)[nH]c(C(=O)OCC(=O)Nc2cc(S(=O)(=O)N3CCCC3)ccc2Cl)c1C	?	23µM*	2%	0%
COc1ccc(C2CC(c3cccs3)=NN2C(=O)CSc2nc(=O)n3ccc(C)cc3n2)cc1 (centres undefined)	?	5.8µM*	-17%	1%
O=C(Cn1c2ccccc2c(=O)c2ccccc21)N/N=C/c1ccc(N2CCCC2)c([N+](=O)[O-])c1	18µM*	?	-17%	3%
CC(C)OCCCNC(=O)C(NC(=O)c1ccc(Cl)cc1)C(C)C (centres undefined)	11%	-2%	.	3%
SMILES	DT40 TDP1 CPT	TDP1 cell noCPT	ClpP mod	TDP1 inh
Cc1ccc(Sc2c(C)[nH]n(C(C)(C)C)c2=O)cc1	-24%	-11%	-2%	1%
O=C(CCCCCN1C(=O)[C@@H]2Cc3ccccc3CN2C1=O)Nc1ccccc1F	?	?	2%	0%
Cc1cccc(Nc2cc(C)c3c(O)cccc3n2)c1C	21µM*	23µM*	-14%	12%
CC1CC(C)CN(C(=O)CSc2nnc(-c3ccco3)o2)C1 (centres undefined)	-4%	-11%	.	9%
COc1ccc(Nc2cc(C)nc3ccc(C)cc23)cc1	?	16µM*	0%	.
NC(=S)N/N=C/c1ccccc1[N+](=O)[O-]	-27%	-9%	.	.
C=CCCC(=O)Nc1nc(C)c(-c2csc(Nc3cccc(OC)c3)n2)s1	16µM*	16µM*	-16%	1%
O=S(=O)(/C(=C\c1ccc(C(F)(F)F)cc1)c1nc2ccccc2[nH]1)c1ccccc1	2.1µM*	2.1µM*	.	.
CCC1=[N+](CC(=O)c2ccc(Br)cc2)CCn2c(C)ccc21	?	10µM*	-18%	.
Cc1ncc(Cc2ccccc2)c(C2CCN(S(=O)(=O)C[C@]34CC[C@H](CC3=O)C4(C)C)CC2)n1	?	15µM*	.	.
CN1CCN(c2ccc(S(=O)(=O)N3CCCCC3)cc2NC(=O)COc2ccc(F)cc2)CC1	?	?	-4%	-5%
Cc1ccc2nc(-c3ccc4c(c3)OCCO4)cn2c1	1.3µM*	1.6µM*	.	7%
Cc1ccc(OCCCn2c(C3CC(=O)N(c4cccc(Cl)c4)C3)nc3ccccc32)c(C)c1 (centres undefined)	-100%	9.2µM*	-3%	0%
COc1ccc(-c2cn3nc(N4CCCC(C(=O)NCc5ccc(Cl)cc5)C4)sc3n2)cc1 (centres undefined)	9.2µM*	8.2µM*	2%	4%
S=Cc1nc2ccccc2[nH]1	?	?	-7%	.
CC(C)CCNC1c2ccccc2C(=O)N1Cc1ccccc1 (centres undefined)	-24%	23µM*	-1%	.
COc1cc(/C=C(/C#N)c2nc3ccccc3[nH]2)ccc1OCC(=O)Nc1ccccc1C(C)C	4.6µM*	5.8µM*	18%	3%
COc1ccccc1C(=O)Nc1ccc2c(c1)CN(C(=O)CSC)CC2	?	?	.	2%
O=C1CCC2CN3CCc4c([nH]c5ccccc45)C3CC2C1 (centres undefined)	?	21µM*	-17%	.
